Values without a mark were called inactive. For some assays here: Entries with a potency or affinity are not part of this list. The source made the active and inactive calls. Unless noted, how the calls were made is not given here.
How the values were obtained:
[1] = antimalarial activity against Dd2 strain (AID 2302;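 active means growth inhibition above 50% at the single 2 µM test dose, taken to imply half-maximal potency below 2 µM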;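 further: 0% = DMSO untreated growth and 100% = chloroquine plus artemisinin killed control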); conditions: P. falciparum Dd2 in RBCs, LDH growth readout, 72 h; at 2 µM; active compounds read high
[2] = human hepatoma cell viability loss – ATP luminescence, cytotoxicity control for P. falciparum antimalarial project, primary screen (AID 2303;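 active means inhibition above 50%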;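 further: 0% = DMSO wells and 100% = digitonin-killed cells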); conditions: HepG2 viability, 24-48 h, at 10 µM, active compounds read high
[3] = molecular target: L-lactate dehydrogenase (Plasmodium falciparum (isolate CDC / Honduras)) (UniProt Q27743); experiment: PfLDH activity inhibition – cell lysate, 3D7 strain, counter-screen for P. falciparum growth inhibition project (AID 2304);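 further: 0% = vehicle and 100% = reference inhibitor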; conditions: P. falciparum 3D7 crude extract, LDH APAD/NBT absorbance; at 2 µM; active compounds read high
[4] = inhibition of 3D7 malaria parasite growth – strain 3D7 (AID 2306);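 further: 0% = DMSO wells and 100% = chloroquine plus artemisinin control wells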; conditions: P. falciparum 3D7 erythrocytic growth, LDH absorbance, 72 h; at 2 µM; active compounds read high
[5] = molecular target: Calcium-dependent protein kinase 1 (Plasmodium falciparum (isolate 3D7)) (UniProt P62344); experiment: PfCDPK1 kinase inhibitors, biochemical, TCAMS library (AID 1159585; cut-off not given, nearly all actives have IC50 up to about 0.98 µM;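 further: inhibitors leave more ATP so luminescence rises with inhibition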); conditions: recombinant PfCDPK1, Kinase-Glo ATP depletion luminescence
[6] = molecular target: Plasmodium falciparum protein kinase 6 (PK6, PF3D7_1337100) (UniProt Q8IDW1); experiment: PfPK6 kinase inhibitors, biochemical, TCAMS library (AID 1159586); conditions: recombinant PfPK6, Kinase-Glo ATP depletion luminescence
[7] = molecular target: Protein kinase 7 (PK7), Plasmodium falciparum 3D7 (PF3D7_0213400) (UniProt Q7YTF7); experiment: inhibition of Plasmodium PK7 catalytic activity – biochemical, TCAMS antimalarial set, Kinase-Glo luminescence (AID 1159587); conditions: recombinant PfPK7, Kinase-Glo ATP depletion luminescence
[8] = molecular target: Calcium-dependent protein kinase 4 (Plasmodium falciparum (isolate 3D7)) (UniProt Q8IBS5); experiment: PfCDPK4 kinase inhibitors, biochemical, TCAMS library (AID 1159588; cut-off not given, nearly all actives have IC50 up to about 0.91 µM); conditions: recombinant PfCDPK4, Kinase-Glo ATP depletion luminescence
Chain of Calcium-dependent protein kinase 4 (Plasmodium falciparum (isolate 3D7)) (Q8IBS5 whole entry, looked up): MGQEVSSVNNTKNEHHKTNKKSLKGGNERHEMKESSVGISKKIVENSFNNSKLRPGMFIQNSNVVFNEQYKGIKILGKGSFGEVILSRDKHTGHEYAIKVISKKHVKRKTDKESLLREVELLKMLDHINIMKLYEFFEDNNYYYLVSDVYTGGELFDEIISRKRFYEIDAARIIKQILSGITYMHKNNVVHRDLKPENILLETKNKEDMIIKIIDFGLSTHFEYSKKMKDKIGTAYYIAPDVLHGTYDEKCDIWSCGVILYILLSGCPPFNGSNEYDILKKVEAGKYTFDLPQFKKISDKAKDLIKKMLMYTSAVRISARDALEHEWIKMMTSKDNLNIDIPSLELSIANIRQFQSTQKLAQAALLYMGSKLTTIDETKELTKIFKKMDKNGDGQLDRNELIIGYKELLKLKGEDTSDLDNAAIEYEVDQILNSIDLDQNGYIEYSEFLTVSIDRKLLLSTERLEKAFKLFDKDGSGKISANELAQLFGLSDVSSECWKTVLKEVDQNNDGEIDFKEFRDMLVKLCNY

Chain of L-lactate dehydrogenase (Plasmodium falciparum (isolate CDC / Honduras)) (Q27743 whole entry, looked up): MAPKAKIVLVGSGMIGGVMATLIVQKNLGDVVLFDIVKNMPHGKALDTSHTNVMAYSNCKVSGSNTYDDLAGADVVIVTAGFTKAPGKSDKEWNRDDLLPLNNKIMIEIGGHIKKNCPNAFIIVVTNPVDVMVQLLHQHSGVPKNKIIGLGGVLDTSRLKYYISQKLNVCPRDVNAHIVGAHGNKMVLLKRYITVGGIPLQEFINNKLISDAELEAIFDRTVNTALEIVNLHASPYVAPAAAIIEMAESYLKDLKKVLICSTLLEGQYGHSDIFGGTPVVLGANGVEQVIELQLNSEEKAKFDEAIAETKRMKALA
Chain of Protein kinase 7 (PK7), Plasmodium falciparum 3D7 (PF3D7_0213400) (Q7YTF7 1-343): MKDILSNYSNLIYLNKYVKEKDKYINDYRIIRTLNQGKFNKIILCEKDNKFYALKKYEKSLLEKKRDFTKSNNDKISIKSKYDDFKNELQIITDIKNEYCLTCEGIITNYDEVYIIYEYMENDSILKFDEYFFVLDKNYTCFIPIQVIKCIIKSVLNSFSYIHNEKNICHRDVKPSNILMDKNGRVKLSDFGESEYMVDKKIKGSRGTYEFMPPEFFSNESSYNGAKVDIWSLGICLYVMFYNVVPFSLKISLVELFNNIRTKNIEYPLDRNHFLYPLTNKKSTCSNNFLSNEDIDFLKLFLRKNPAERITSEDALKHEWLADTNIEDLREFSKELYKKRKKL
Chain of Plasmodium falciparum protein kinase 6 (PK6, PF3D7_1337100) (Q8IDW1 1-305): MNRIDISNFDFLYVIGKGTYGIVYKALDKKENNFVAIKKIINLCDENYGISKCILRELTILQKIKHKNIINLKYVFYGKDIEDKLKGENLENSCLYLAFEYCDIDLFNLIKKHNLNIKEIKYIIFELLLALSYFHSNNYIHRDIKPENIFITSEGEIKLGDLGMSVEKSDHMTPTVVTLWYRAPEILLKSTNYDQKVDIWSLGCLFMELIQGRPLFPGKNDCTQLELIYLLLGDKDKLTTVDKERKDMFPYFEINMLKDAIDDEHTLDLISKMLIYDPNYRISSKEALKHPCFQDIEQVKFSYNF
Chain of Calcium-dependent protein kinase 1 (Plasmodium falciparum (isolate 3D7)) (P62344 whole entry, looked up): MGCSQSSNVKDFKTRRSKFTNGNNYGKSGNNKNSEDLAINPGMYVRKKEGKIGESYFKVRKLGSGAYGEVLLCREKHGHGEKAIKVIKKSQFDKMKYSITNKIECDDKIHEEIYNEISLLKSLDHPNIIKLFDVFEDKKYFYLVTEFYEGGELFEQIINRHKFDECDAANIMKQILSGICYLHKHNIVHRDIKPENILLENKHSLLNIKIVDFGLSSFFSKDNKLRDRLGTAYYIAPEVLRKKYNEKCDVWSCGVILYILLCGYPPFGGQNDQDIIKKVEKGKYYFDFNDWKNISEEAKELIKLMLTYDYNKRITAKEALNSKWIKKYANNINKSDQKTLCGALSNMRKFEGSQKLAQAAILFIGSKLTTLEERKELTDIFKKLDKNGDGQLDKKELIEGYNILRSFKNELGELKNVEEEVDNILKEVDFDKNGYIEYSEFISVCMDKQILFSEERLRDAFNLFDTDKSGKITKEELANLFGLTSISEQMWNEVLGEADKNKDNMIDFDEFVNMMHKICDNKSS

Row | Structure (SMILES) | growth inhibition [1] | inhibition [2] | inhibition [3] [%] | growth inhibition [4] | outcome [5] | outcome [6] | outcome [7] | outcome [8]
1 | CCOC(=O)c1ccc(NC(=O)Nc2cccc(-c3cccc(-c4nc5ccccc5[nH]4)c3)c2)cc1 | 99% (active) | 76% (active) | -3 | 100% (active) | inactive | inactive | inactive | inactive
2 | O=C(NCCCCCN1CCCN(C(=O)Nc2ccc(Cl)c(C(F)(F)F)c2)CC1)[C@@H]1C[C@H]1c1ccc(Cl)c(Cl)c1 | 1% | 41% | 3 | 100% (active) | inactive | inactive | inactive | inactive
3 | CN1CCN(c2ccnc3ccc(NC(=O)Nc4ccc(-c5ccccc5)cc4)cc23)CC1 | 41% | -10% | -7 | 99% (active) | inactive | inactive | inactive | inactive
4 | NC(N)=NCCN(Cc1ccccc1)c1ccc(Cl)cc1 | 99% (active) | -7% | -3 | 100% (active) | inactive | inactive | inactive | inactive
5 | CC(C)C(C(=O)Nc1ccc(S(=O)(=O)N(C)C)cc1)c1ccc(Cl)cc1 (stereo not given) | 98% (active) | 27% | -2 | 100% (active) | inactive | inactive | inactive | inactive
6 | Cc1c(F)cc(C(=O)NC2CC2)cc1-c1ccc2c(c1)c(C)nn2S(=O)(=O)c1cccs1 | 92% (active) | 34% | -3 | 91% (active) | inactive | inactive | inactive | inactive
7 | Cn1nccc1C(=O)NCCNCc1cccc(-c2ccc(-c3nc4ccccc4[nH]3)cc2)c1 | 98% (active) | 19% | 4 | 100% (active) | inactive | inactive | inactive | inactive
8 | CCOCCCn1c(=N)c(C(=O)NCc2ccc(F)cc2)cc2c(=O)n3cccc(C)c3nc21 | 40% | 21% | 5 | 101% (active) | inactive | inactive | inactive | inactive
9 | Cc1cc(NCC(c2ccccc2)c2ccccc2)nc(NCc2ccc(C(F)(F)F)cc2)n1 | 79% (active) | 29% | 2 | 102% (active) | inactive | inactive | inactive | inactive
10 | CC(=O)c1nccc(C)c1N | -1% | 10% | 1 | 92% (active) | inactive | inactive | inactive | inactive
11 | CCOC(=O)c1ccc(NC(=O)Nc2ccc(-c3cccc(-c4nc5c(C)cccc5[nH]4)c3)cc2)cc1 | 100% (active) | 91% (active) | -2 | 101% (active) | inactive | inactive | inactive | inactive
12 | CCOc1ccc(C(C)NC(=O)c2ccc(OC)c(Br)c2)cc1OCC (stereo not given) | 100% (active) | 9% | 2 | 100% (active) | inactive | inactive | inactive | inactive
13 | N#Cc1ccnc(-c2ccc(CNC3CCN(CC4Cn5c(=O)ccc6ccc(F)c4c65)CC3)cc2)c1 (stereo not given) | 41% | 24% | 2 | 88% (active) | inactive | inactive | inactive | inactive
14 | O=C(CCCCCNC(=O)c1ccc(O)c(-c2ccc(Cl)c(Cl)c2)c1)NCCN1CCCC1 | 2% | -6% | -2 | 90% (active) | inactive | inactive | inactive | inactive
15 | Cn1cncc1C(=O)Nc1ccc(-c2cccc(-c3nc4ccc(C(F)(F)F)cc4[nH]3)c2)cc1 | 3% | 34% | 4 | 100% (active) | inactive | inactive | inactive | inactive
16 | COc1ccc2c(NN=Cc3ccccc3)ccnc2c1 | 98% (active) | 18% | -5 | 101% (active) | inactive | inactive | inactive | inactive
17 | Cc1cc(-c2cnc(N)c(-c3ccc(N4CCN(C)CC4)nc3)c2)cc(C)c1O | 33% | -12% | 7 | 91% (active) | inactive | inactive | inactive | inactive
18 | CCOc1ncccc1CN1CCC(N2CCc3cc(NC(=O)c4cc(C)on4)ccc32)C1 (stereo not given) | 96% (active) | -3% | -1 | 89% (active) | inactive | inactive | inactive | inactive
19 | Nc1ncnc2cc(-c3cccc(S(N)(=O)=O)c3)sc12 | 99% (active) | 13% | 2 | 98% (active) | inactive | inactive | inactive | inactive
20 | O=C(Nc1cc(F)c(F)c(-c2cccnc2)c1)N1CCc2cc(Cl)c(Cl)cc21 | 9% | 0% | 5 | 94% (active) | inactive | inactive | inactive | inactive

Row | Structure (SMILES) | growth inhibition [1] | inhibition [2] | inhibition [3] [%] | growth inhibition [4] | outcome [5] | outcome [6] | outcome [7] | outcome [8]
21 | NC(Cc1cccc(I)c1)C(=O)NCC1CCCO1 (stereo not given) | 50% (active) | 52% (active) | 1 | 98% (active) | inactive | inactive | inactive | inactive
22 | NCc1ccc(-c2ccc3c(N)nccc3c2)cc1 | 92% (active) | 28% | 0 | 100% (active) | inactive | inactive | inactive | inactive
23 | COc1ccc(C2N=C(N)N=C(N)N2c2ccc(Cl)cc2)cc1OC (stereo not given) | 4% | 4% | -1 | 85% (active) | inactive | inactive | inactive | inactive
24 | CN(C)CCCOc1ccc(CCNCc2cccc(Oc3ccc(Cl)cc3)c2)cc1 | 26% | 57% (active) | -4 | 94% (active) | inactive | inactive | inactive | inactive
25 | Cc1cccc2[nH]c(-c3ccc(-c4ccc(CN5CCN(C6CCN(C)CC6)CC5)cc4)cc3)nc12 | 100% (active) | 99% (active) | -5 | 100% (active) | inactive | inactive | inactive | inactive
26 | COc1ccc(-n2ccnc2)cc1CNC1CCN(CC2Cn3c(=O)ccc4ccc(F)c2c43)CC1 (stereo not given) | 18% | 25% | -1 | 99% (active) | inactive | inactive | inactive | inactive
27 | CCOc1cc(-c2nnc3[nH]c(=O)n(C)c(=O)c3n2)ccc1OC(C)C | 86% (active) | 15% | 1 | 97% (active) | inactive | inactive | inactive | inactive
28 | Cc1noc(-c2ccc3c(c2)CCN(CCC2CCC(NC(=O)/C=C/c4cccc(Cl)c4)CC2)CC3)n1 (stereo not given) | 24% | 37% | 4 | 86% (active) | inactive | inactive | inactive | inactive
29 | O=C(Nc1ccc(C(=O)Nc2ccc(C3=NCCN3)cc2)cc1)Nc1ccc(C2=NCCN2)cc1 | 95% (active) | -8% | -7 | 94% (active) | inactive | inactive | inactive | inactive
30 | CC(=O)Nc1ccc(OCCCCN(Cc2ccccc2C(F)(F)F)c2ccc(C#N)c(C(F)(F)F)c2)c(Cl)c1 | 71% (active) | -1% | -3 | 98% (active) | inactive | inactive | inactive | inactive
31 | CC(=O)c1c(C)[nH]c(C(=O)Nc2ccc(-c3nc4ccc(C)cc4s3)cc2)c1C | 40% | 11% | -2 | 92% (active) | inactive | inactive | inactive | inactive
32 | COc1cc2nc(N(C)C)nc(Nc3ccc4c(cnn4Cc4ccccc4)c3)c2cc1OC | 102% (active) | 90% (active) | -4 | 100% (active) | inactive | inactive | inactive | inactive
33 | CCCN(CCCN(CCCN(CCC)C(C)C)c1cc(C)nc(Nc2ccc(Cl)cc2)n1)C(C)C | 99% (active) | 39% | 0 | 102% (active) | inactive | inactive | inactive | inactive
34 | CCCCOc1c(CCC)cc(Cc2cnc(N)nc2N)cc1CCC | -2% | 27% | 2 | 97% (active) | inactive | inactive | inactive | inactive
35 | CN1CCN(CCCNCc2ccccc2-c2cccc(CNCc3ccc4c(c3)OCO4)c2)CC1 | 7% | 34% | -1 | 102% (active) | inactive | inactive | inactive | inactive
36 | O=S(=O)(c1ccc(OCc2ccc(Cl)cc2)cc1)c1cc2c(cc1OCc1ccccc1)CCN(CC1CC1)CC2 | -2% | 19% | -3 | 82% (active) | inactive | inactive | inactive | inactive
37 | CN(Cc1cccc(C#N)c1)C1CCN(c2cc(NC(=O)c3ccc(F)cc3)ccn2)CC1 | 23% | 4% | -1 | 97% (active) | inactive | inactive | inactive | inactive
38 | CN(C)c1ccc(-c2cscc2C(=O)NC2CCCN(Cc3cccnc3)C2)cc1 (stereo not given) | 70% (active) | 5% | 0 | 89% (active) | inactive | inactive | inactive | inactive
39 | CCNc1cc(C(=O)N[C@@H](Cc2ccccc2)[C@H](O)CN[C@@H](C)c2cccc(OC)c2)cc(N2CCCC2=O)c1 | 65% (active) | 5% | -1 | 95% (active) | inactive | inactive | inactive | inactive
40 | COc1ccc(NC(=O)/C=C/c2ccc(Cl)c(Cl)c2)cc1N1CCN(C)CC1 | 20% | 23% | -3 | 90% (active) | inactive | inactive | inactive | inactive
